Results taken from PubChem BioAssay (NCI).
This is part of a sample that, as a whole, favours compounds with a hit. Of some 79,000 tested, about 15% had one in any assay. Active and inactive are the calls of the source. Rule as the data show it: active = growth inhibition above about 70%; inactive = the rest.

Assays:
[1] = NCI Yeast Anticancer Drug Screen. Data for the rad52 strain (AID 147);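 also: 0% = growth of vehicle-treated control cultures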; conditions: S. cerevisiae rad52 mutant growth inhibition, hits give high values
In short: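 Yeast strain carrying a DNA damage repair alteration was exposed to test compounds. Growth inhibition was measured relative to vehicle-treated controls.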

[2] = NCI Yeast Anticancer Drug Screen. Data for the wt1 strain (AID 149);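 also: 0% = growth of vehicle-treated wt1 cultures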; conditions: S. cerevisiae wt1 strain (SPY 50644) growth inhibition, hits give high values
In short: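 Measured: growth of wt1 yeast under compound versus vehicle treatment, reported as inhibition.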

[3] = NCI Yeast Anticancer Drug Screen. Data for the rad50EPP+ strain (AID 151);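 also: 0% = growth of vehicle-treated control cultures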; conditions: S. cerevisiae rad50 mutant strain, hits give high values
In short: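 Yeast strain carrying rad50 alteration (rad50EPP+) exposed to compounds; growth inhibition measured relative to vehicle-treated controls.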

[4] = NCI Yeast Anticancer Drug Screen. Data for the mgt1 strain (AID 153); conditions: S. cerevisiae mgt1 mutant growth inhibition, hits give high values
In short: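 Yeast mgt1 strain (DNA repair/cell-cycle alteration panel) exposed to compounds; growth inhibition measured relative to vehicle-treated controls.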

[5] = NCI Yeast Anticancer Drug Screen. Data for the rad50 strain (AID 155);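 also: 0% = growth of vehicle-only cultures of the same strain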; conditions: S. cerevisiae rad50 strain growth inhibition, hits give high values
In short: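 Growth of the mutant yeast was measured after compound exposure and referenced to vehicle-treated cultures.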

[6] = NCI Yeast Anticancer Drug Screen. Data for the mec2-1 strain (AID 157); conditions: S. cerevisiae mec2-1 strain, hits give high values
In short: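 mec2-1 yeast strain, carrying an alteration in DNA damage repair or cell cycle control, was exposed to compounds; growth inhibition was measured relative to vehicle-treated controls.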

[7] = NCI Yeast Anticancer Drug Screen. Data for the rad14 strain (AID 159);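 also: 0% = growth of vehicle-treated control cultures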; conditions: S. cerevisiae rad14 strain growth inhibition, hits give high values
In short: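 Here, inhibition of yeast growth was measured after compound exposure, using a strain with a genetic defect in DNA damage repair and vehicle-treated cultures as the reference.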

[8] = NCI Yeast Anticancer Drug Screen. Data for the sgs1 mgt1 strain (AID 161);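 also: 0% = growth of cultures given vehicle only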; conditions: S. cerevisiae sgs1 mgt1 strain, hits give high values
In short: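 This yeast growth screen uses a strain with defined DNA-repair lesions; compound-treated growth is compared with vehicle-treated growth.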

[9] = NCI Yeast Anticancer Drug Screen. Data for the CLN2oe strain (AID 163);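 also: 0% = growth of vehicle-only control cultures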; conditions: S. cerevisiae CLN2oe strain, hits give high values
In short: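 Yeast cells carrying a defined cell-cycle control alteration were exposed to test compounds. Growth inhibition was scored against vehicle-treated control cultures.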

[10] = NCI Yeast Anticancer Drug Screen. Data for the cln2 rad14 strain (AID 165);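 also: 0% = growth equal to vehicle treated cultures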; conditions: S. cerevisiae cln2 rad14 strain, hits give high values
In short: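 Yeast carrying cln2 and rad14 alterations (cell cycle control and DNA damage repair) were exposed to compounds. Growth inhibition was measured against vehicle-treated controls.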

[11] = NCI Yeast Anticancer Drug Screen. Data for the bub3 strain (AID 167); conditions: S. cerevisiae bub3 mutant strain, hits give high values
In short: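 Whole-cell yeast assay. The mutant strain was incubated with compounds, and growth inhibition was determined by comparison with vehicle-treated cells.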

[12] = NCI Yeast Anticancer Drug Screen. Data for the wt2 strain (AID 169);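 also: 0% = growth of vehicle-treated yeast cultures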; conditions: S. cerevisiae wt2 strain growth inhibition, hits give high values
In short: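 Yeast cells were exposed to test compounds, and growth inhibition was measured relative to vehicle-treated controls.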

[13] = NCI Yeast Anticancer Drug Screen. Data for the mlh1 strain (AID 171);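 also: 0% = growth of vehicle-treated control cultures of the same strain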; conditions: S. cerevisiae mlh1 strain growth inhibition, hits give high values
In short: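 Yeast carrying a defined genetic alteration in DNA damage repair or cell cycle control were exposed to test compounds. Growth inhibition was measured relative to vehicle-treated controls.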

[14] = NCI Yeast Anticancer Drug Screen. Data for the sgs1 strain (AID 173);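 also: 0% = growth of vehicle-only control cultures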; conditions: S. cerevisiae sgs1 mutant, hits give high values
In short: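 Yeast mutant strains carrying defined defects in DNA damage repair or cell cycle control were exposed to test compounds. Growth inhibition was scored against vehicle-treated controls.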

[15] = NCI Yeast Anticancer Drug Screen. Data for the mlh1 rad18 strain (AID 175); conditions: S. cerevisiae mlh1 rad18 strain growth inhibition, hits give high values
In short: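 Growth inhibition of the yeast strain was measured after compound exposure and expressed relative to vehicle-treated controls. The strain carries defined defects in DNA damage repair.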

[16] = NCI Yeast Anticancer Drug Screen. Data for the rad18 strain (AID 177); conditions: S. cerevisiae rad18 mutant growth inhibition, hits give high values
In short: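 Yeast carrying a defined DNA damage repair alteration were exposed to compounds. Growth inhibition was expressed relative to vehicle-treated controls.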

[17] = at 5.0 µM (retest, dose inferred, filed as 0.5)
[18] = at 50.0 µM (retest, dose inferred, filed as 5.0)

Measured: growth inhibition

BrCC[P+](c1ccccc1)(c1ccccc1)c1ccccc1
inactive: [1]; at 1.2 µM -39% | [1]; at 3.7 µM -45% | [1]; at 11.0 µM 58% | [2]; at 1.2 µM -60% | [2]; at 3.7 µM -56% | [2]; at 11.0 µM -4% | [3]; at 1.2 µM -44% | [3]; at 3.7 µM -47% | [3]; at 11.0 µM 19% | [4]; at 1.2 µM -61% | [4]; at 3.7 µM -53% | [4]; at 11.0 µM -7% | [5]; at 1.2 µM -36% | [5]; at 3.7 µM -30% | [5]; [17] 19% | [5]; at 11.0 µM 54% | [6]; at 1.2 µM -74% | [6]; at 3.7 µM -63% | [6]; [17] 16% | [6]; at 11.0 µM 14% | [7]; at 1.2 µM -32% | [7]; at 3.7 µM -52% | [7]; at 11.0 µM -16% | [8]; [17] 49% | [9]; at 1.2 µM -21% | [9]; at 3.7 µM -22% | [9]; at 11.0 µM 2% | [10]; [17] 43% | [11]; at 1.2 µM -70% | [11]; at 3.7 µM -32% | [11]; [17] 47% | [11]; at 11.0 µM 32% | [12]; at 1.2 µM -15% | [12]; at 3.7 µM -5% | [12]; at 11.0 µM 15% | [13]; at 1.2 µM -38% | [13]; at 3.7 µM -70% | [13]; at 11.0 µM 28% | [14]; at 1.2 µM -35% | [14]; at 3.7 µM -56% | [14]; at 11.0 µM -40% | [15]; [17] 5% | [16]; at 1.2 µM -59% | [16]; at 3.7 µM -42% | [16]; at 11.0 µM 54%
active: [1]; at 33.0 µM 94% | [1]; at 100.0 µM 96% | [2]; at 33.0 µM 96% | [2]; at 100.0 µM 98% | [3]; at 33.0 µM 88% | [3]; at 100.0 µM 95% | [4]; at 33.0 µM 94% | [4]; at 100.0 µM 98% | [5]; at 33.0 µM 94% | [5]; [18] 97% | [5]; at 50.0 µM 84.7% | [5]; at 100.0 µM 95% | [6]; at 33.0 µM 95% | [6]; [18] 98% | [6]; at 50.0 µM 90.2% | [6]; at 100.0 µM 97% | [7]; at 33.0 µM 94% | [7]; at 100.0 µM 97% | [8]; [18] 99% | [8]; at 50.0 µM 87% | [9]; at 33.0 µM 90% | [9]; at 100.0 µM 95% | [10]; [18] 98% | [10]; at 50.0 µM 73.8% | [11]; at 33.0 µM 93% | [11]; [18] 98% | [11]; at 50.0 µM 87.8% | [11]; at 100.0 µM 97% | [12]; at 33.0 µM 88% | [12]; at 100.0 µM 95% | [13]; at 33.0 µM 93% | [13]; at 100.0 µM 97% | [14]; at 33.0 µM 89% | [14]; at 100.0 µM 94% | [15]; [18] 96% | [15]; at 50.0 µM 83.6% | [16]; at 33.0 µM 95% | [16]; at 100.0 µM 95%

CC1OCC2OC(C)OC(C3C4=C(CC(C)(C)CC4=O)OC4=C3C(=O)CC(C)(C)C4)C2O1 (stereo unspecified)
active: [5]; at 50.0 µM 82.2% | [5]; at 100.0 µM 80% | [15]; at 50.0 µM 80.7% | [16]; at 33.0 µM 78% | [16]; at 100.0 µM 91%
inactive: [1]; at 1.2 µM 0% | [1]; at 3.7 µM 4% | [1]; at 11.0 µM 17% | [1]; at 33.0 µM 38% | [1]; at 100.0 µM 56% | [2]; at 1.2 µM -2% | [2]; at 3.7 µM 2% | [2]; at 11.0 µM 6% | [2]; at 33.0 µM 24% | [2]; at 100.0 µM 45% | [3]; at 1.2 µM -3% | [3]; at 3.7 µM -5% | [3]; at 11.0 µM -4% | [3]; at 33.0 µM -1% | [3]; at 100.0 µM 1% | [4]; at 1.2 µM -1% | [4]; at 3.7 µM 2% | [4]; at 11.0 µM 2% | [4]; at 33.0 µM 2% | [4]; at 100.0 µM 21% | [5]; at 1.2 µM 7% | [5]; at 3.7 µM -32% | [5]; [17] 10% | [5]; at 11.0 µM 49% | [5]; at 33.0 µM 61% | [5]; [18] 57% | [6]; at 1.2 µM 0% | [6]; at 3.7 µM 3% | [6]; [17] 7% | [6]; at 11.0 µM 12% | [6]; at 33.0 µM 28% | [6]; [18] -18% | [6]; at 50.0 µM 27.4% | [6]; at 100.0 µM 46% | [7]; at 1.2 µM -1% | [7]; at 3.7 µM -1% | [7]; at 11.0 µM 5% | [7]; at 33.0 µM 18% | [7]; at 100.0 µM 41% | [8]; [17] 5% | [8]; [18] 37% | [8]; at 50.0 µM 40.7% | [9]; at 1.2 µM -2% | [9]; at 3.7 µM -4% | [9]; at 11.0 µM -2% | [9]; at 33.0 µM -2% | [9]; at 100.0 µM -3% | [10]; [17] 5% | [10]; [18] 15% | [10]; at 50.0 µM 3.55% | [11]; at 1.2 µM 1% | [11]; at 3.7 µM 2% | [11]; [17] -46% | [11]; at 11.0 µM 7% | [11]; at 33.0 µM 29% | [11]; [18] 32% | [11]; at 50.0 µM 57.8% | [11]; at 100.0 µM 66% | [12]; at 1.2 µM -1% | [12]; at 3.7 µM 9% | [12]; at 11.0 µM 1% | [12]; at 33.0 µM 4% | [12]; at 100.0 µM 23% | [13]; at 1.2 µM 1% | [13]; at 3.7 µM 2% | [13]; at 11.0 µM 4% | [13]; at 33.0 µM 8% | [13]; at 100.0 µM 25% | [14]; at 1.2 µM -2% | [14]; at 3.7 µM 1% | [14]; at 11.0 µM 9% | [14]; at 33.0 µM 32% | [14]; at 100.0 µM 65% | [15]; [17] 9% | [15]; [18] 46% | [16]; at 1.2 µM 3% | [16]; at 3.7 µM 18% | [16]; at 11.0 µM 43%
